The entries come from a sample that favours hits as a whole.
miR-122 inh – activators of miR-122 sensor in Huh7 cells | Huh7 psiCHECK-miR122 Renilla luciferase sensor, 48 h | activation, % at 12.5 µM | hit rate 0.14% among 340,000 | AID 623901;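 active = mean activation of 30% or more, with every replicate also reaching 30%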;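 also: 0% = median of neutral control wells and 100% = median of positive control wells; higher luciferase signal means stronger suppression of miR-122 activity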
* marks the source's active call; other numbers are inactive results.

SMILES	miR-122 inh
Cc1ccc(S(=O)(=O)N(C)C[C@@H]2Oc3cc(-c4cccc(F)c4)ccc3S(=O)(=O)N([C@H](C)CO)C[C@@H]2C)cc1	3
COc1cccc(-c2cnc3c(c2)C(=O)N([C@@H](C)CO)C[C@H](C)[C@H](CN(C)C(=O)CC2CC2)O3)c1	4
COc1ccc(NC(=O)N(C)C[C@H]2Oc3ncc(C4=CCCC4)cc3C(=O)N([C@H](C)CO)C[C@@H]2C)cc1	5
C[C@@H]1CN([C@@H](C)CO)C(=O)c2cc(C#CC3(O)CCCC3)cnc2O[C@@H]1CN(C)C(=O)CN(C)C	5
COc1ccccc1NC(=O)N(C)C[C@H]1Oc2ncc(C#CCC(C)C)cc2C(=O)N([C@H](C)CO)C[C@H]1C	-1
Cc1ccc(-c2cnc3c(c2)C(=O)N([C@H](C)CO)C[C@@H](C)[C@H](CN(C)CC2CCCCC2)O3)cc1	32*
O=S(=O)(Nc1cccc2ncccc12)c1cccs1	-234
COCC(=O)N(C)C[C@@H]1Oc2ncc(C#Cc3ccccc3OC)cc2C(=O)N([C@H](C)CO)C[C@H]1C	1
C[C@@H]1CN([C@@H](C)CO)S(=O)(=O)c2ccc(C3=CCCC3)cc2O[C@@H]1CN(C)C(=O)c1ccc(F)cc1	37*
C[C@H](CO)N1C[C@H](C)[C@H](CN(C)C(=O)c2ccccn2)Oc2ncc(-c3cccc(F)c3)cc2C1=O	8
COCC(=O)Nc1ccc2c(c1)C(=O)N(C)[C@@H]1CC[C@@H](CC(=O)NC3CCCC3)O[C@H]1CO2	53*
C[C@H](CO)N1C[C@H](C)[C@@H](CN(C)C(=O)C2CC2)Oc2ncc(C#Cc3cccc(F)c3)cc2C1=O	-1
C[C@@H]1CN([C@H](C)CO)C(=O)c2cc(/C=C/c3ccccc3)cnc2O[C@H]1CN(C)C(=O)Nc1ccccc1F	3
C[C@H](CO)N1C[C@H](C)[C@@H](CN(C)CC2CCCC2)Oc2ncc(-c3cccc(F)c3)cc2C1=O	-4
COCC#Cc1ccc2c(c1)O[C@@H](CN(C)C(=O)COC)[C@@H](C)CN([C@@H](C)CO)S2(=O)=O	0
CN1C(=O)c2cc(NC(=O)c3cccs3)ccc2OC[C@@H]2O[C@@H](CC(=O)NCCN3CCCCC3)CC[C@H]21	83*
COc1ccc(C#Cc2ccc3c(c2)O[C@H](CN(C)C)[C@H](C)CN([C@H](C)CO)S3(=O)=O)cc1	-3
CCC(=O)N(C)C[C@@H]1Oc2ncc(C#Cc3ccccc3OC)cc2C(=O)N([C@H](C)CO)C[C@H]1C	6
COCC(=O)N(C)C[C@H]1Oc2cc(-c3ccccc3)ccc2S(=O)(=O)N([C@H](C)CO)C[C@H]1C	8
CCOc1ccc(NS(=O)(=O)c2ccc(NC(=S)NC(=O)CC(C)C)cc2)cc1	-166
CC(C)CC#Cc1cnc2c(c1)C(=O)N([C@@H](C)CO)C[C@@H](C)[C@@H](CN(C)C(=O)NC1CCCC1)O2	14
C[C@@H]1CN([C@@H](C)CO)C(=O)c2cccc(NC(=O)c3ccncc3)c2O[C@@H]1CN(C)C	-112
C[C@@H]1CN([C@H](C)CO)C(=O)c2cc(C#CC3(O)CCCC3)cnc2O[C@H]1CN(C)C(=O)CN(C)C	0
C[C@@H]1CN([C@@H](C)CO)C(=O)c2cccc(NC(=O)c3ccc(-c4nccs4)cc3)c2O[C@@H]1CN(C)Cc1ccc(C(=O)Nc2ccccc2N)cc1	-213
Cc1cc(OCC(O)CN2CCOCC2)cc(C)c1Cl (stereo not drawn)	-91
SMILES	miR-122 inh
CO[C@H]1CN(C)C(=O)c2ccc(NC(=O)Nc3cccc(F)c3)cc2OC[C@H](C)N(C)C[C@H]1C	-11
CC(=O)N1[C@H](CNC(=O)C2CC2)[C@@H](c2ccc(-c3ccccc3)cc2)[C@@H]1CO	-200
COc1ccccc1-c1cnc2c(c1)C(=O)N([C@@H](C)CO)C[C@@H](C)[C@H](CN(C)Cc1ccccc1)O2	-1
C[C@H](CO)N1C[C@H](C)[C@@H](CN(C)Cc2ccc(C(F)(F)F)cc2)Oc2ccc(N(C)C)cc2C1=O	-98
COc1ccc(NC(=O)N(C)C[C@@H]2Oc3ncc(C4=CCCC4)cc3C(=O)N([C@H](C)CO)C[C@@H]2C)cc1	4
CCCNC(=O)N(C)C[C@H]1Oc2cc(C#CCOC)ccc2S(=O)(=O)N([C@H](C)CO)C[C@H]1C	-10
C[C@H]1CN([C@@H](C)CO)C(=O)c2cc(C3=CCCCC3)cnc2O[C@H]1CN(C)Cc1ccccc1C(=O)O	-1
CCCNC(=O)N(C)C[C@H]1Oc2cc(C#Cc3cccc(F)c3)ccc2S(=O)(=O)N([C@H](C)CO)C[C@H]1C	3
O=C(Nc1ccc2c(c1)OCCO2)C1CCN(S(=O)(=O)c2ccccc2)CC1	-177
C[C@@H]1CN([C@@H](C)CO)S(=O)(=O)c2ccc(-c3cccc(C(=O)N(C)C)c3)cc2O[C@H]1CN(C)C(=O)Nc1ccccc1	-7
CCCNC(=O)N(C)C[C@H]1Oc2ncc(C#Cc3ccccc3F)cc2C(=O)N([C@@H](C)CO)C[C@H]1C	7
COc1ccc(NC(=O)N(C)C[C@@H]2Oc3ncc(Br)cc3C(=O)N([C@H](C)CO)C[C@@H]2C)cc1	-31
C[C@@H]1CN([C@@H](C)CO)S(=O)(=O)c2ccc(C#CC3CC3)cc2O[C@@H]1CN(C)Cc1ccccn1	-14
Cc1ccc(S(=O)(=O)N(C)C[C@@H]2Oc3ncc(C#CCC(C)C)cc3C(=O)N([C@H](C)CO)C[C@@H]2C)cc1	-7
C[C@@H]1CN([C@@H](C)CO)S(=O)(=O)c2ccc(-c3ccncc3)cc2O[C@H]1CN(C)C(=O)Nc1ccc(F)cc1	7
CCC(=O)Nc1ccc2c(c1)OC[C@@H](C)NC[C@H](C)[C@H](OC)CN(C)C2=O	-1
CO[C@@H]1CN(C)C(=O)c2cc(NC(=O)Cc3ccccc3)ccc2OC[C@@H](C)N(C)C[C@@H]1C	2
CO[C@@H]1CN(C)C(=O)c2ccc(NS(=O)(=O)c3cccc(C)c3)cc2OC[C@@H](C)N(C(=O)Cc2cccnc2)C[C@H]1C	-1
C[C@H](CO)N1C[C@H](C)[C@@H](CN(C)C(=O)C2CCCCC2)Oc2ncc(C#CCc3ccccc3)cc2C1=O	-36
CCCNC(=O)N(C)C[C@@H]1Oc2cc(Br)ccc2S(=O)(=O)N([C@H](C)CO)C[C@H]1C	4
CCC(=O)N(C)C[C@@H]1Oc2cc(-c3cccc(C#N)c3)ccc2S(=O)(=O)N([C@H](C)CO)C[C@H]1C	4
CCn1c(CCNC(=O)c2ccc(OC)cc2)nnc1SCC(=O)Nc1ccccc1F	-120
C[C@H](CO)N1C[C@H](C)[C@H](CN(C)C(=O)c2ccccc2F)Oc2ncc(C#Cc3ccc(F)cc3)cc2C1=O	-6
COc1cc2nc(C3CCC3)n(NC(=O)C3CCCC(OC)C3)c(=O)c2cc1OC (stereo not drawn)	34*
CCCNC(=O)C[C@H]1CC[C@H]2[C@H](COc3ccc(NC(=O)c4ccc5c(c4)OCO5)cc3C(=O)N2C)O1	-122
C[C@@H]1CN([C@@H](C)CO)C(=O)c2cccc(NC(=O)c3ccc(-c4nccs4)cc3)c2O[C@H]1CN(C)Cc1ccc2c(c1)OCO2	38*
CNC(=O)C[C@@H]1CC[C@H]2[C@@H](COc3ccc(NC(=O)NC(C)C)cc3C(=O)N2C)O1	70*
